This is part of a sample that, as a whole, favours compounds with a hit. Of some 83,000 tested, about 20% had one in any assay.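 The endpoint reported here, percent growth, reads 100 for growth as untreated, 0 for no net growth and -100 for all cells dead.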 Calls of active or inactive are those of the source. How the source made its calls: active means growth percent below 10; inactive means the rest.
Tests used:
Test in all cases: NCI-60 one-dose screen, 48 h (100 = growth as untreated, 0 = no growth, -100 = all killed)
Details in all cases: 10 µM
[1] = system: K-562 leukemia
[2] = system: MDA-MB-231 breast
[3] = system: RXF 393 renal
[4] = system: SF-268 CNS
[5] = system: SF-295 CNS
[6] = system: SF-539 CNS
[7] = system: UACC-257 melanoma
[8] = system: M14 melanoma
[9] = system: HCT-15 colon

Measured: growth

COc1cc(C2CC(c3ccc(Nc4ccnc5cc(Cl)ccc45)cc3)=NN2c2ccc(Cl)cc2)cc(OC)c1OC (stereo not given)
inactive: [2] 42.6% | [3] 60.4% | [4] 48.5% | [5] 28.8% | [6] 59.3% | [7] 61.3% | [8] 38.2% | [9] 45.4%
active: [1] 6.22%

O=C(NC(Cc1ccc(O)cc1)C(=O)N=Nc1c(O)[nH]c2ccccc12)c1ccccc1 (stereo not given)
inactive: [1] 107% | [2] 110% | [3] 108% | [4] 97.8% | [5] 97.4% | [6] 98.3% | [7] 97.5% | [8] 94% | [9] 103%

O=C(Nc1ccncc1)C(=O)c1cn(S(=O)(=O)c2cccc3ccccc23)c2ccccc12
inactive: [1] 18.9% | [2] 74.6% | [3] 89.7% | [4] 107% | [5] 52% | [6] 92.7% | [7] 89% | [8] 82.7% | [9] 65.7%

Clc1ccc(/C=C2\CCCC3=C2N=C2SC=NN2C3c2ccc(Cl)cc2)cc1 (stereo not given)
inactive: [1] 102% | [2] 104% | [3] 105% | [4] 99.2% | [5] 105% | [6] 106% | [7] 97.1% | [8] 94.9% | [9] 87.3%

Nc1ccc2cc(S(=O)(=O)O)cc(O)c2c1N=Nc1ccc(F)cc1
inactive: [1] 119% | [2] 112% | [3] 119% | [4] 114% | [5] 110% | [6] 95.9% | [7] 106% | [8] 100% | [9] 105%

c1ccc2c(c1)oc1c3cccnc3ccc21
inactive: [1] 95.8% | [2] 87.7% | [3] 94.4% | [4] 98.3% | [5] 105% | [6] 88.1% | [7] 101% | [8] 100% | [9] 95.1%

O=C(CCCCC[P+](c1ccccc1)(c1ccccc1)c1ccccc1)NC(COC(=O)C(Cl)Cl)(COC(=O)C(Cl)Cl)COC(=O)C(Cl)Cl
inactive: [1] 98.2% | [2] 111% | [3] 101% | [4] 103% | [5] 99% | [6] 107% | [7] 97.5% | [8] 102% | [9] 99%

O=C1OCC2=C1C(c1cccc(Cl)c1)c1cc3c(cc1N2CCO)OCCO3 (stereo not given)
active: [2] -3.22% | [5] -16.5% | [6] -3.57% | [9] 8.81%
inactive: [1] 17.5% | [3] 33.9% | [4] 23.1% | [7] 44.6% | [8] 12.9%

c1ccc(C(NC2CC3CCC2C3)c2ccccc2)cc1 (stereo not given)
inactive: [1] 92.8% | [2] 96.1% | [3] 102% | [4] 105% | [5] 94.7% | [6] 111% | [7] 102% | [8] 93.1% | [9] 97.6%

NC1=NC(=O)C(c2ccccc2)(c2ccccc2)S1
inactive: [1] 90.8% | [2] 104% | [3] 109% | [4] 113% | [5] 112% | [6] 111% | [7] 110% | [8] 107% | [9] 101%

O=C(/C(=C/c1ccccc1)CN1CCCCC1)c1ccccc1
active: [1] 2.9% | [2] -24.8% | [3] -77.6% | [4] -9.79% | [6] -43.4% | [7] -0.832% | [8] -48.4% | [9] -40.6%
inactive: [5] 38.6%

Cc1cc2ccccc2nc1-c1ccccc1F
inactive: [1] 110% | [2] 112% | [3] 99% | [4] 101% | [5] 107% | [6] 107% | [7] 89.6% | [8] 108% | [9] 101%

COc1ccc2c(c1)sc1nc(-c3ccccc3)c(-c3cccnc3)n12
inactive: [1] 82% | [2] 107% | [3] 103% | [4] 111% | [5] 97% | [6] 102% | [7] 100% | [8] 97.7% | [9] 84.6%

CSc1cc(SC)ncn1
inactive: [1] 96.6% | [2] 95.7% | [3] 124% | [4] 112% | [5] 102% | [6] 98.1% | [7] 104% | [8] 112% | [9] 98.2%

CCCCCCCCCCCCCC[n+]1ccc(C(N)=O)cc1
active: [1] 9.07% | [2] -35.3% | [3] -52.4% | [4] -12.5% | [5] -27.8% | [6] -3.7% | [7] 9.72% | [8] -45.1%
inactive: [9] 62.6%

CCCCCCCCCCCC[n+]1ccc(C(N)=O)cc1
inactive: [2] 28.4% | [4] 22.1% | [5] 33.6% | [7] 29.6% | [8] 10.8% | [9] 87.3%
active: [1] 7.8% | [3] -23.4% | [6] 8.16%

O=C(CC(NC(=O)OCc1ccccc1)C(=O)OCc1ccccc1)OCc1ccccc1 (stereo not given)
inactive: [1] 112% | [2] 123% | [3] 125% | [4] 103% | [5] 110% | [6] 111% | [7] 94.2% | [8] 90.5% | [9] 106%

CN1c2ccccc2[C@]2(Cc3ccccc3)Cc3ccccc3N[C@H]12
inactive: [1] 92.1% | [2] 97.5% | [3] 112% | [4] 112% | [5] 104% | [6] 105% | [7] 111% | [8] 104% | [9] 96.3%

Clc1cccc(-c2nc(-c3cccs3)no2)c1
inactive: [1] 102% | [2] 81.4% | [3] 113% | [4] 106% | [5] 92.2% | [6] 92.6% | [7] 110% | [8] 105% | [9] 47.4%

Cc1ccc(-c2nc(/C=C3/C(=O)N(C)c4ccc(F)cc43)c3ccccn23)cc1
inactive: [1] 107% | [2] 76.5% | [3] 97.9% | [4] 92.1% | [5] 71.3% | [6] 94.6% | [7] 106% | [8] 99.5% | [9] 93%

COc1cc(-c2cc(C(=O)N3CCN(C(=O)c4ccccc4NCc4cccs4)CC3)nc3cc(-c4ccccc4)nn23)cc(OC)c1OC
inactive: [1] 31.4% | [2] 90.1% | [3] 62.3% | [4] 90.8% | [5] 105% | [6] 98.5% | [7] 76.4% | [8] 70.9% | [9] 55.4%

CCN(CC)CCOc1nc2ccc(OC)cc2c2c1-c1ccc(OC)cc1C2=O
active: [1] -43.5% | [3] 4.4% | [5] -2.73% | [7] -52.8% | [8] -83.3% | [9] -59.4%
inactive: [2] 20.5% | [4] 17.3% | [6] 28.8%

CC(=O)/C(=C/c1ccccc1)C(=O)CC(C)C
inactive: [1] 41.5% | [2] 119% | [3] 103% | [4] 95.3% | [5] 102% | [6] 109% | [7] 89.6% | [8] 82.9% | [9] 76.1%

O=[N+]([O-])c1cccc(N=Cc2ccc3c(c2)OCO3)c1
inactive: [1] 100% | [2] 130% | [3] 118% | [4] 114% | [5] 102% | [6] 115% | [7] 102% | [8] 97.7% | [9] 122%

COc1ccc(-c2nc3sc(-c4ccc(OC)cc4)c(-c4ccc(OC)cc4)n3c2/C=C/c2ccc(C(C)C)cc2)cc1
inactive: [1] 105% | [2] 90.9% | [3] 92.4% | [4] 106% | [5] 96.6% | [6] 94.3% | [7] 95.6% | [8] 98.4% | [9] 92.5%

O=C(O)c1ccc(Cl)cc1Nc1ccc(F)cc1
inactive: [1] 75.4% | [2] 70.4% | [3] 92.7% | [4] 62.4% | [5] 73% | [6] 93.8% | [7] 97.6% | [8] 77.6% | [9] 53.7%

CCN(CC)CCOc1nc2ccccc2c2c1-c1ccc(OC)cc1C2=O
active: [1] -17.8% | [3] 3.35% | [4] -6.65% | [5] -7.99% | [7] -18.8% | [8] -53.3% | [9] 2.9%
inactive: [2] 10.7% | [6] 29.2%

COc1ccc(-c2nc3sc(-c4ccccc4)c(-c4ccccc4)n3c2/C=C/C(=O)c2ccccn2)cc1
inactive: [1] 66% | [2] 75.9% | [3] 84% | [4] 88% | [5] 99.5% | [6] 83.7% | [7] 87.2% | [8] 89% | [9] 60.6%

COc1ccc2c(c1)C(=O)c1c-2c(OCCN(C)C)nc2ccccc12
inactive: [1] 10.2% | [2] 67.8% | [3] 49% | [4] 26.6% | [5] 18% | [6] 45.9% | [7] 36.2% | [8] 30% | [9] 20.5%

Cn1c(C(N)=O)cc2c1-c1nc(Nc3ccccc3)ncc1CCC2
active: [3] 3.67%
inactive: [1] 49.8% | [2] 38.1% | [4] 47.8% | [5] 60.6% | [6] 35.5% | [7] 74.3% | [8] 45.5% | [9] 34.6%

From PubChem BioAssay (NCI)
